Results on 16 compounds are retold here after PubChem BioAssay.

The nature of assay [1]: anti-His antibody binders, primary screen, artefact control for SMM control protein annotation, biochemical, small-molecule microarray, 635 nm fluorescence (AID 1128).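 Further: score merges feature fluorescence with signal-to-noise for each printed compound spot.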 The note with it: anti-His Alexa647 antibody binding, higher = more signal.
Assay [2] relates to Human papillomavirus type 1a E7 protein (residues 1-88). Kind of assay: HPV1a E7 small-molecule binders, primary screen, biochemical, small-molecule microarray, residues 1-88, 635 nm (AID 1129). The note with it: small-molecule microarray binding, fluorescence 635 nm; higher = more signal.
Assay [3] deals with Focal adhesion kinase 1 (Homo sapiens) (UniProt Q05397). Briefly: small-molecule microarray binders of FAK, primary screen, biochemical, 635/667 nm fluorescence, BSA, DTT (AID 1130).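 Further: composite of spot emission at 667 nm and signal to noise over triplicate slides.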 As to conditions: PTK2 binding, 635 nm fluorescence, higher = more signal.
Chain of Focal adhesion kinase 1 (Homo sapiens) (Q05397 whole entry, looked up): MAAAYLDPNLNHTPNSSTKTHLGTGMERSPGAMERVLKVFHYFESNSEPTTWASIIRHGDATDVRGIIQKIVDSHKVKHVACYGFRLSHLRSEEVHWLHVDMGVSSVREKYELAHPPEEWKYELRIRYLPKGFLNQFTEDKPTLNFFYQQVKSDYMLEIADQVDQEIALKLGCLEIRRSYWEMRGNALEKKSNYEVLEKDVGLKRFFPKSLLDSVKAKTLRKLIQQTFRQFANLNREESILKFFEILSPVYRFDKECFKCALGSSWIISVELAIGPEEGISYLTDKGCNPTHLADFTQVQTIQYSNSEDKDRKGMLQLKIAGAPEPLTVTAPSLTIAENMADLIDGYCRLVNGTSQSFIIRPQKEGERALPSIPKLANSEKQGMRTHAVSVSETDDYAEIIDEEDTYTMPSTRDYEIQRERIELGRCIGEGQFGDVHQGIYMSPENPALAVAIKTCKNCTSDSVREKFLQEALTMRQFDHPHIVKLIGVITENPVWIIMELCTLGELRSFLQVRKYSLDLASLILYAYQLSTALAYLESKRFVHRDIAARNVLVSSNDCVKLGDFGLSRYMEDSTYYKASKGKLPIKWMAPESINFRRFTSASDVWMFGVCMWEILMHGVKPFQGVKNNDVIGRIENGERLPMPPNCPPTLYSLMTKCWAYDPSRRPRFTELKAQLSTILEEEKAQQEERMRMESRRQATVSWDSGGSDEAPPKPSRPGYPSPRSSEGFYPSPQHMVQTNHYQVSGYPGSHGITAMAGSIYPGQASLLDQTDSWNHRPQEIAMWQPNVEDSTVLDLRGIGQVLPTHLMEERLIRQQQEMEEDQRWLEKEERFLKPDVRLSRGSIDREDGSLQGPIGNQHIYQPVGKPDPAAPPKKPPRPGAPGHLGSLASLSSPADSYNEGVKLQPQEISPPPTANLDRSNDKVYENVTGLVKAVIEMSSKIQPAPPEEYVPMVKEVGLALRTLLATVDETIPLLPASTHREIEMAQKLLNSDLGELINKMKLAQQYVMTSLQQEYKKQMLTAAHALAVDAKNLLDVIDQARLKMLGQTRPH
Assay [4] has as its system Fibrinogen (Alexa647-labelled). Briefly: fibrinogen binders on compound microarrays, profiling panel, artefact control for SMM control-protein annotation, biochemical, small-molecule microarray, 635/667 nm fluorescence (AID 1131).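 Further: z-score merges 667 nm fluorescence with per-spot signal-to-noise over triplicate slides.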 As to conditions: fibrinogen-A647 binding fluorescence, higher = more signal.
Assay [5] addresses Follistatin (Homo sapiens) (UniProt P19883). Briefly: follistatin binders on small-molecule microarrays, primary screen, biochemical, small-molecule microarray, 635/667 nm fluorescence (AID 1132). As to conditions: FST binding, 635 nm fluorescence, higher = more signal.
Assay [6] concerns the target Fibroblast growth factor 2 (Homo sapiens) (UniProt P09038). Kind of assay: FGF2 binders on small-molecule microarrays, primary screen, biochemical, small-molecule microarray, 635/667 nm fluorescence (AID 1133). As to conditions: small-molecule microarray binding, FGF2, fluorescence 635/667; higher = more signal.
Assay [7] in a line: mitochondrial membrane potential change in A549 cells, profiling panel, cell-based, JC-1 fluorescence, basal, 24 h, 100 nL (AID 1138).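 Further: A549 lung adenocarcinoma cells under basal conditions with no added stimulus; test concentration not given here.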 As to conditions: higher = more signal.
Assay [8] has as its system Lefty1. Briefly: Lefty1 binders on small-molecule microarrays, primary screen, biochemical, small-molecule microarray, 635/667 nm fluorescence (AID 1139). The note with it: small-molecule microarray binding, fluorescence 635/667; higher = more signal.
The test system of assay [9] is wheat germ agglutinin (Triticum aestivum), Alexa647-labelled. Briefly: wheat germ agglutinin binders on compound microarrays, profiling panel, artefact control for SMM control-protein annotation, biochemical, small-molecule microarray, 635/667 nm fluorescence (AID 1140).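 Further: score merges 667 nm feature emission with signal to noise over triplicate slides.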 The note with it: WGA-A647 binding, 635 nm fluorescence, higher = more signal.
Assay [10] concerns the target Luciferin 4-monooxygenase (Photinus pyralis) (UniProt P08659). Kind of assay: firefly luciferase enzyme inhibitors, primary screen, biochemical, luminescence, purified enzyme, 2006 set (AID 1141).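 Further: cell-free assay with purified firefly luciferase at 100 ng per well in PBS; test concentration not given here.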 As to conditions: SteadyGlo luminescence, 30 min, higher = more signal, called active from +8 up or from −8 down.

SMILES strings stand for the structures. Activity calls are given as the source filed them.

Chain of Follistatin (Homo sapiens) (P19883 whole entry, looked up): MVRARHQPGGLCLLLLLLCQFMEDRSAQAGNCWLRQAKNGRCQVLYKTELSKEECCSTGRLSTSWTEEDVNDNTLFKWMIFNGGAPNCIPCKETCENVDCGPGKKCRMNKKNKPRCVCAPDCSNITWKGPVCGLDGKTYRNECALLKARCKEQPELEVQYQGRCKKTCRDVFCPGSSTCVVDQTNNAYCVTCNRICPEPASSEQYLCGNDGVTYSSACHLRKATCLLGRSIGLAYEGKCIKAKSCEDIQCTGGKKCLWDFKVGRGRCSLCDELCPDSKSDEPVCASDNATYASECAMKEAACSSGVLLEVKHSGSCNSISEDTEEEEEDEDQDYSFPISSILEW
Chain of Luciferin 4-monooxygenase (Photinus pyralis) (P08659 whole entry, looked up): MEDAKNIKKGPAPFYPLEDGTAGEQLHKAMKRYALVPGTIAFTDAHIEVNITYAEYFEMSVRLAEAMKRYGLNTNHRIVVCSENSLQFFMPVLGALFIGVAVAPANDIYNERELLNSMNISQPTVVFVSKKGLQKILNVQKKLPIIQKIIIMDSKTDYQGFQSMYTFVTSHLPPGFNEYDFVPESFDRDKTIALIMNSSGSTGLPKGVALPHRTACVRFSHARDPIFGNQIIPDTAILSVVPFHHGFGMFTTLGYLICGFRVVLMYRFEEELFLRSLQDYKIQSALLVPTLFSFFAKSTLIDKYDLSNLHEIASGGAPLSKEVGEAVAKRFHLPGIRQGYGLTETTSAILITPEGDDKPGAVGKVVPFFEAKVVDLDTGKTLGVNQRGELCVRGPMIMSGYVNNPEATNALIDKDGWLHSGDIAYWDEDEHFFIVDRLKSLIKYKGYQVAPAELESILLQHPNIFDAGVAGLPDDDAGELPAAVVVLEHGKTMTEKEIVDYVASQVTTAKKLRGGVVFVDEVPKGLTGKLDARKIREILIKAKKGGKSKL
Chain of Fibroblast growth factor 2 (Homo sapiens) (P09038 whole entry, looked up): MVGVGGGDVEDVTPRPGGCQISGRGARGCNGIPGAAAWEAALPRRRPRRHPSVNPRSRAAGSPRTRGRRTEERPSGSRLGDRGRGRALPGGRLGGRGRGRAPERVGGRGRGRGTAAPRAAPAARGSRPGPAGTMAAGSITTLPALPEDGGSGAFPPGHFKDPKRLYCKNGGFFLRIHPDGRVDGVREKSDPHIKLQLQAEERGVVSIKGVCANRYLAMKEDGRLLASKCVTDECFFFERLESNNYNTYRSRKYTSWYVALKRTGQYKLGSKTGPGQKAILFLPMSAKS

In the case of `CN(C)C(=O)[C@@]1(Cc2ccccc2N=[N+]=[N-])N=C(c2ccc(OCCCO)cc2)O[C@H]1c1ccccc1N=[N+]=[N-]`, the composite z-score was 1.85 in assay [1]; 1.19 in assay [2]; 0.921 in assay [3]; 0.887 in assay [4]; 1.01 in [5]; -0.118 in assay [6]. The composite z-score in assay [8] turned out to be 0.16; in assay [9], 0.98. Moreover, the z-score in assay [7] was 2.01; in assay [10], -2.25 (inactive).
Take `CCOc1cc(C(O)C2C=CC3C(=O)NC(=O)C3N2Nc2ccccn2)ccc1O` (stereo not given): the composite z-score is 0.227 in [1]; 0.255 in assay [2]; -0.0976 in assay [3]; -0.32 in assay [4]; 0.262 in assay [5]; 0.835 in assay [6]. Moreover, the values for the composite z-score in assay [8] and in [9] were -0.0684 and -0.298, respectively. The figures for the z-score in assay [7] and in assay [10] were 0.208 and 0.25 (inactive), respectively.
Take `CC(C)C(CO)N1C(=O)[C@@H]2[C@H]3C(=O)OCC=C[C@H]3OC23C=CCN(CCN2CCOCC2)C(=O)[C@@H]13` (stereo not given in full): the composite z-score in assay [1] is 0.108; in [2] it was -0.438; in assay [3], -0.403; in assay [4], 0.0835; in assay [5], 0.418; in assay [6] it was -0.328. Moreover, the composite z-score is 0.817 in assay [8] and -0.467 in assay [9]. Moreover, the z-score in assay [7] was -0.0537; in assay [10], -0.233 (inactive).
With `O=C1O[C@H](c2ccccc2)[C@H](c2ccccc2)N2[C@H]1[C@@H](C(=O)N1CCN(c3ncccn3)CC1)[C@]1(C(=O)Nc3ccc(C#CCCO)cc31)[C@H]2c1ccc(OCCO)cc1`, the composite z-score amounted to 2.06 in assay [1]; 1.2 in assay [2]; 0.372 in [3]; 0.934 in assay [4]; 1.36 in assay [5]; 0.597 in assay [6]. Moreover, the composite z-score in assay [8] was 1.57; in assay [9], 0.772. In addition, the z-score in assay [7] was -0.756; in [10], -0.713 (inactive).
For `COC(=O)[C@@]1(Cc2ccccc2)[C@H]2c3cc(C(=O)N4CCCC4)n(Cc4ccccc4)c3C[C@H]2CN1C(=O)c1ccccc1`, the composite z-score in assay [1] was 0.673; in assay [2], 1.24; in assay [3], 0.756; in [4], 0.524; in [5], 0.841; in [6], -0.407. For the same compound, the composite z-score in [8] came out at 0.272; in assay [9] it was 0.893. Besides, the z-score in assay [7] is 0.339; in [10] it was 0.886 (inactive).
With `C#CCOC(=O)N[C@H](C=CCCCC)c1ccccc1`, the composite z-score was 1.33 in assay [1]; 0.95 in assay [2]; 0.4 in [3]; 0.762 in [4]; -0.101 in assay [5]; -0.204 in [6]. Also, the composite z-score in assay [8] is -1.09; in assay [9] it was 0.817. The results for the z-score in assay [7] and in [10] were 0.59 and 0.597 (inactive), respectively.
In the case of `CCCC[C@@H](O)C1=C(COc2ccccc2)Cn2c(=O)n(-c3ccccc3)c(=O)n2[C@H]1CO`, the composite z-score in assay [1] was -0.265; in assay [2], -0.476; in assay [3], -0.103; in assay [4], 0.729; in assay [5], -0.28; in assay [6] it was -0.242. The composite z-score in assay [8] was -0.193; in assay [9], 0.31. Further, the z-score in assay [7] is 0.363; in assay [10] it was -1.79 (inactive).
With `O=C1O[C@H](c2ccccc2)[C@H](c2ccccc2)N2[C@H]1[C@@H](C(=O)NC[C@H](O)c1ccccc1)[C@]1(C(=O)Nc3ccccc31)[C@H]2c1ccccc1OCCO`, the composite z-score in assay [1] came out at 2.24; in assay [2], 1.22; in assay [3], 0.271; in assay [4], 0.916; in assay [5], 0.455; in [6], 0.538. Moreover, the figures for the composite z-score in [8] and in [9] were 0.799 and 0.356, respectively. Besides, the z-score is -0.789 in assay [7] and -11 (active) in assay [10].
Take `CN(C)CCCC[C@@H]1NC(=O)[C@H]2C[C@@H](C(=O)NCCCCCCNC(=O)CS)[C@@H](c3ccc(O)cc3)N2C1=O`: the composite z-score in [1] is 0.135; in assay [2], 0.0218; in assay [3] it was 1.05; in assay [4], -0.934; in assay [5] it was 1.32; in assay [6] it was 0.804. Further, the composite z-score in assay [8] is 0.628; in assay [9], -0.149. Further, the z-score in assay [7] is -0.685; in [10] it was 0.78 (inactive).
On to `Cc1cc(C)c(C(O)C2C=CC3C(=O)N(c4ccccc4)C(=O)C3N2Nc2ccccc2)c(C)c1` (stereo not given), for which the composite z-score in assay [1] was 2.11; in [2] it was 1.22; in [3] it was 0.638; in assay [4] it was 1.03; in assay [5], 0.784; in assay [6] it was 0.0968. For the same compound, the figures for the composite z-score in assay [8] and in assay [9] were 0.366 and 1.43, respectively. The values for the z-score in [7] and in assay [10] were 0.384 and -0.584 (inactive), respectively.
Turning to `COC(=O)C(CC#Cc1ccc2c(c1)[C@]1(C(=O)N2)[C@H](c2ccc(O)cc2)N2[C@H](c3ccccc3)[C@H](c3ccccc3)OC(=O)[C@H]2[C@@H]1C(=O)O)C(=O)OC`, the composite z-score in assay [1] was 0.124; in [2], 0.56; in [3] it was 0.318; in assay [4], 0.298; in assay [5], 0.879; in assay [6], -0.12. In addition, the composite z-score in [8] was 0.369; in assay [9], -0.22. The z-score in assay [7] was -0.233; in assay [10], -0.462 (inactive).
In the case of `COc1ccc(C(=O)Nc2ccc(CN3C(=O)[C@@]4(O[C@@H](CC(=O)N5Cc6ccccc6C[C@H]5CO)[C@H]([Si](C)(C)c5ccc(OC)cc5)[C@H]4C)c4ccccc43)cc2)cc1`, the composite z-score in assay [1] is 0.299; in assay [2], 1.13; in [3] it was 1.2; in [4], 0.724; in assay [5], 1.33; in assay [6] it was 1.33. Also, the composite z-score in [8] was 1.62; in assay [9] it was 0.365. For the same compound, the z-score was 1.29 in assay [7] and 0.0093 (inactive) in assay [10].
In the case of `COc1cc2c(cc1OC)CN(C(=O)[C@@H]1[C@H]3C(=O)O[C@H](c4ccccc4)[C@H](c4ccccc4)N3[C@H](c3ccc(OCCO)cc3)[C@@]13C(=O)Nc1ccc(C#CCCO)cc13)CC2`, the composite z-score turned out to be 1.23 in assay [1]; 1.23 in assay [2]; 0.237 in assay [3]; 0.956 in assay [4]; 1.36 in [5]; 0.999 in [6]. Besides, the figures for the composite z-score in assay [8] and in [9] were 1.08 and 1.27, respectively. Further, the z-score is -1.37 in assay [7] and -0.418 (inactive) in assay [10].
Turning to `COC(=O)[C@@]1(Cc2ccccc2)[C@H]2c3cc(C(=O)N4CCCC4)n(Cc4ccc(OC(F)(F)F)cc4)c3C[C@H]2CN1C(=O)c1ccccc1`, the composite z-score is 1.52 in [1]; 1.24 in [2]; 0.653 in assay [3]; 0.892 in assay [4]; 0.575 in assay [5]; -0.65 in [6]. Moreover, the composite z-score was -0.577 in assay [8] and 1.16 in assay [9]. The z-score was 0.989 in assay [7] and 1 (inactive) in assay [10].
Turning to `COCCOC(=O)N1C(=O)[C@@]2(c3cc(C#CCC(C(=O)OC)C(=O)OC)ccc31)[C@H](c1ccc(OCCO)cc1)N1[C@H](c3ccccc3)[C@H](c3ccccc3)OC(=O)[C@H]1[C@@H]2C(N)=O`, the composite z-score came out at 1.38 in assay [1]; 1.2 in [2]; 1.16 in [3]; 0.924 in [4]; 1.28 in assay [5]; 1.13 in [6]. Further, the composite z-score in assay [8] stood at 0.484; in assay [9] it was 0.386. For the same compound, the z-score is -0.921 in assay [7] and -1.23 (inactive) in [10].
Consider `C[N+](C)(C)CCCCNC(=O)[C@H]1C[C@H]2C(=O)NCC(=O)N2[C@H]1c1ccc(O)cc1`, for which the composite z-score is 3.01 in assay [1]; 0.241 in [2]; -0.169 in assay [3]; -0.0907 in assay [4]; 1.41 in assay [5]; 1.91 in assay [6]. Also, the composite z-score was 1.49 in assay [8] and -0.287 in [9]. The z-score in [7] was 0.244; in assay [10], -0.367 (inactive).
